According to PMC5540273 (PLoS ONE, 2017):

Columns and labels:
Conditions in all cases: concentration: 1 μM, replicates: in singlicate; n = 1
[1] = system: T1, NIM1
T1 construct: gene MGC42105

[2] = system: NLK
[3] = system: T2, OSR1
T2 construct: gene OXSR1

[4] = system: PAK1
[5] = system: PAK2
[6] = system: PAK3
[7] = system: PAK4
[8] = system: PAK6
[9] = system: PAK7
[10] = system: T3, PCTK1
T3 construct: gene CDK16

[11] = system: T4, PCTK2
T4 construct: gene CDK17

[12] = system: T5, PCTK3
T5 construct: gene CDK18

[13] = system: PDGFRA
[14] = system: PDGFRB
[15] = system: PDPK1
[16] = system: PFTAIRE2
[17] = system: T6, PFTK1
T6 construct: gene CDK14

[18] = system: PHKG1
[19] = system: PHKG2
[20] = system: PIK3C2B
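Further: KINOMEscan kinase panel screen.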

Row | Structure (SMILES) | %Inh [1] [%] | %Inh [2] [%] | %Inh [3] [%] | %Inh [4] [%] | %Inh [5] [%] | %Inh [6] [%] | %Inh [7] [%] | %Inh [8] [%] | %Inh [9] [%] | %Inh [10] [%] | %Inh [11] [%] | %Inh [12] [%] | %Inh [13] [%] | %Inh [14] [%] | %Inh [15] [%] | %Inh [16] [%] | %Inh [17] [%] | %Inh [18] [%] | %Inh [19] [%] | %Inh [20] [%]
1 | CC(C)c1nc(-c2ccc(F)c(NS(=O)(=O)c3c(F)cccc3F)c2)c(-c2ccnc(Nc3ccc(N4CCOCC4)nc3)n2)s1 [GSK1804250] | 0 | 96.3 | 7 | 5 | 11 | 36 | 0 | 0 | 10 | 94.6 | 94.9 | 76 | 88 | 99.6 | 11 | 11 | 71 | 0 | 9 | 17
2 | COC(=O)Nc1nc2ccc(Oc3ccc(CC(=O)Nc4cc(C(F)(F)F)ccc4F)cc3)cc2[nH]1 [GW680903] | 26 | 22 | 3 | 19 | 22 | 15 | 0 | 0 | 97.7 | 0 | 0 | 30 | 98.5 | 100 | 0 | 0 | 14 | 0 | 0 | 0
3 | Cc1ccc(NC(=O)c2ccnc(N3CCCCC3)c2)cc1-c1ccc(C(=O)NCC2CC2)cc1 [GW775610] | 8 | 15 | 0 | 0 | 0 | 15 | 17 | 0 | 0 | 73 | 15 | 0 | 59 | 98.3 | 0 | 19 | 0 | 0 | 0 | 18
4 | CCn1c(-c2nonc2N)nc2c(-c3ccccc3)ncc(OCCCN)c21.O=C(O)C(F)(F)F.O=C(O)C(F)(F)F [GSK260205] | 39 | 94.5 | 3 | 2 | 31 | 49 | 0 | 0 | 0 | 0 | 0 | 0 | 18 | 98.8 | 0 | 0 | 13 | 0 | 0 | 1
5 | CC(C)c1nc(-c2cccc(NS(=O)(=O)c3c(F)cccc3F)c2)c(-c2ccnc(Nc3ccc(N4CCOCC4)nc3)n2)s1.Cl [GSK1723980] | 0 | 97 | 4 | 19 | 16 | 73 | 0 | 0 | 0 | 99.9 | 100 | 100 | 88 | 100 | 0 | 69 | 82 | 0 | 0 | 7
6 | Cc1ccccc1CC(=O)N1CCc2cc(-c3cn(C)c4ncnc(N)c34)ccc21 [GSK2603346] | 3 | 0 | 12 | 0 | 0 | 48 | 0 | 0 | 0 | 0 | 0 | 3 | 64 | 99.4 | 67 | 5 | 3 | 0 | 0 | 77
7 | c1ccc(Oc2ccc(Nc3ccnc4cc(-c5ccc(CN6CCCCC6)o5)ccc34)cc2)nc1 [GW567143] | 69 | 13 | 4 | 16 | 16 | 33 | 0 | 0 | 8 | 0 | 0 | 11 | 82 | 98.6 | 0 | 7 | 9 | 5 | 0 | 0
8 | O=C(O)C(F)(F)F.O=c1[nH]ccc2nc(N[C@@H]3CCNC3)nc(Nc3cc(Cl)cc(Cl)c3)c12 [GSK2188764] | 67 | 19 | 54 | 92.2 | 78 | 96.9 | 96.4 | 96 | 99.9 | 7 | 22 | 25 | 46 | 94.8 | 76 | 20 | 27 | 96.1 | 94.7 | 13
9 | COc1cccc(NC(=O)NCCNc2ccnc(Nc3ccc(F)cc3)n2)c1 [GSK1379879] | 17 | 8 | 17 | 16 | 8 | 0 | 0 | 0 | 0 | 0 | 0 | 0 | 0 | 53 | 0 | 6 | 18 | 0 | 0 | 0
10 | COc1cc(Nc2ccnc3cc(-c4ccncc4)ccc23)cc(OC)c1OC.Cl [GW494610] | 23 | 92.8 | 100 | 0 | 0 | 0 | 0 | 0 | 0 | 0 | 0 | 0 | 73 | 97.2 | 0 | 12 | 0 | 15 | 0 | 0
11 | Cc1ccc(C)c(NC(=O)Nc2ccc(C)c(-c3ccc(C(=O)Nc4ccncc4)cc3)c2)c1 [GSK1398473] | 1 | 50 | 2 | 21 | 15 | 15 | 0 | 0 | 0 | 13 | 0 | 23 | 80 | 100 | 2 | 12 | 14 | 0 | 0 | 0
12 | NCCC(NC(=O)c1cc(Br)c(-c2ccnc3[nH]ccc23)s1)c1ccccc1.O=C(O)C(F)(F)F.O=C(O)C(F)(F)F (stereo not shown) [GSK1307810] | 7 | 3 | 10 | 19 | 56 | 76 | 74 | 62 | 86 | 1 | 16 | 0 | 25 | 53 | 28 | 8 | 0 | 24 | 12 | 0
13 | Fc1cc(Cl)ccc1Nc1ccnc2cc(-c3ccc(CN4CCSCC4)o3)ccc12 [GW560106] | 23 | 30 | 0 | 8 | 4 | 45 | 0 | 0 | 0 | 0 | 0 | 8 | 99.1 | 100 | 0 | 6 | 11 | 1 | 0 | 0
14 | O=C(Nc1n[nH]c2nc(-c3ccccc3O)ccc12)C1CC1 [SB-711880] | 0 | 10 | 0 | 0 | 0 | 0 | 33 | 8 | 26 | 11 | 5 | 15 | 0 | 0 | 0 | 5 | 0 | 17 | 100 | 14
15 | Cc1cccc(Nc2nc(NCCN)ncc2C(N)=O)c1 [GSK1292139] | 29 | 0 | 15 | 16 | 48 | 16 | 93 | 76 | 98.6 | 3 | 0 | 0 | 51 | 89 | 0 | 16 | 0 | 42 | 63 | 0
16 | N#CC1(c2cccc(C(=O)Nc3cccc(Oc4ccc5nc(NC(=O)C6CC6)sc5n4)c3)c2)CC1 | 0 | 0 | 0 | 3 | 27 | 0 | 0 | 15 | 0 | 0 | 0 | 1 | 99.7 | 100 | 49 | 0 | 9 | 0 | 19 | 0
17 | CC(C)(C)c1ccc(C(=O)Nc2cn3cc(-n4ccnc4)ccc3n2)cc1 | 3 | 0 | 0 | 30 | 42 | 20 | 10 | 6 | 0 | 6 | 14 | 0 | 61 | 96.9 | 1 | 8 | 10 | 40 | 13 | 0
18 | COc1cccc(CC(=O)N2CCc3cc(-c4cn(C)c5ncnc(N)c45)ccc32)c1 [GSK2608899] | 0 | 5 | 6 | 13 | 4 | 50 | 2 | 0 | 18 | 3 | 0 | 4 | 88 | 99.2 | 20 | 12 | 0 | 0 | 0 | 83
19 | Cn1cc(-c2cnc(N)c3c(-c4ccc5c(c4)CCN5C(=O)Cc4ccccc4)csc23)cn1 [GSK2593074] | 0 | 17 | 0 | 17 | 0 | 13 | 0 | 17 | 3 | 0 | 0 | 6 | 98.2 | 100 | 56 | 0 | 0 | 6 | 14 | 13
20 | CC(C)NCC(Cc1ccccc1)NC(=O)c1cc(Br)c(-c2ccnc3[nH]ccc23)s1.Cl.Cl (stereo not shown) [GSK1383281] | 0 | 22 | 1 | 11 | 0 | 75 | 18 | 47 | 47 | 1 | 13 | 0 | 37 | 74 | 0 | 0 | 27 | 0 | 16 | 0
